Screening results: PubChem BioAssay, ICCB-Longwood Screening Facility, Harvard Medical School
MbtI inh: MbtI salicylate synthase inhibitors, primary screen, biochemical, fluorescence intensity. inhibition, % (no concentration beside the values). purified MbtI enzyme, fluorescence intensity read-out. hit rate 0.89% among 100,000. AID 493033, 2011; in the data active = inhibition mostly above about 56%, no sharp cut-off; inactive = mostly below about 77%
AID504770: growth inhibition of E. coli YBA685, primary screen, V. cholerae RctB inhibitors; E. coli YBA685 rctB-dependent plasmid, OD600 growth, 3 h; hits give low values; z-score (test concentration not listed); hit rate 0.27% among 130,000; in the data active = z-score below about -2, passing the limit was not always enough
Polio RdRp inh: poliovirus RdRp elongation inhibitors, primary screen, biochemical, fluorescence polarization, total intensity; hit rate 0.66% among 150,000; Genome polyprotein (Poliovirus type 1 (strain Mahoney)), P03300; AID 588519, 2011; % elongation, % (compound at 16.7 µg/mL); poliovirus polymerase elongation; hits give low values; in the data active = % elongation below about 90%
Target sequence (P03300 1749-2209 limits assumed): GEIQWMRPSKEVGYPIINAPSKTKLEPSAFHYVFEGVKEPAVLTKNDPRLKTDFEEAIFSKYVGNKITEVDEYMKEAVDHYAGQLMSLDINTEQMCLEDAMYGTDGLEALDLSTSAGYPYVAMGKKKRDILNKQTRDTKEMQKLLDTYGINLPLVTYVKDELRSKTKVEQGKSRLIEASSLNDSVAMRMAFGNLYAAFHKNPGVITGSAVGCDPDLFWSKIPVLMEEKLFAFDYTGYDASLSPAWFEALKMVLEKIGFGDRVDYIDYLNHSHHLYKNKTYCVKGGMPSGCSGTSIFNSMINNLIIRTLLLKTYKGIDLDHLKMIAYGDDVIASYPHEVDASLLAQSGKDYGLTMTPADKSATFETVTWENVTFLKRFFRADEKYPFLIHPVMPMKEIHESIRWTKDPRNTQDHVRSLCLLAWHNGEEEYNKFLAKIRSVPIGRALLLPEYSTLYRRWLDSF
MenB inh: M. tuberculosis MenB inhibitors, primary screen, biochemical, absorbance; 1,4-dihydroxy-2-naphthoyl-CoA synthase (Mycobacterium tuberculosis (strain ATCC 25618 / …; MenB enzyme assay, absorbance read-out; inhibition, % (concentration not given with the values); hit rate 0.43% among 100,000; AID 540299, 2011; in the data active = inhibition above about 21%, passing the limit was not always enough
Of the large screens only hits and unclear results are named; the others gave an inactive call; ! = not active in a repeat. Most compounds without a hit are left out; they make up all but 1.4% or so of the library.

CC1=C(C(=O)N2CCCC2)C2(CCN(S(=O)(=O)c3cccs3)CC2)OC1=O	none
O=C1NC(=O)C(c2ccccc2)N1 (configuration not stated)	none
CC(=O)Oc1ccc2c(-c3ccccc3)cc(=O)oc2c1C	none (no result: MbtI inh, Polio RdRp inh, MenB inh)
O=C(Nc1cccc(F)c1)[C@H](Cc1ccccc1)N1Cc2ccccc2C1=O	none
O=CNc1ccc(OC(=O)c2cncc(Br)c2)cc1	Polio RdRp inh 78
Nc1cccc2c1C(=O)N(C(=O)/C=C/c1cccc(F)c1)C2=O	Polio RdRp inh 82.0
Oc1[nH]c2ccc(Br)cc2c1N=NC(=S)NCC1CCCO1 (configuration not stated)	Polio RdRp inh 90
CN1C(C(=O)N2CCN(Cc3ccccc3)CC2)=CC(c2ccc(F)cc2)=NS1(=O)=O	none
Cc1ccc(-c2c(C#N)c(SCC(=O)c3cc4ccccc4oc3=O)nc(C)c2C(=O)Nc2ccccc2C)o1	none
N#Cc1ccc(COC(=O)C2CCCCN2S(=O)(=O)c2cccc3nsnc23)cc1 (configuration not stated)	Polio RdRp inh 42.0
O=C(COC(=O)c1ccc2c(c1)NC(=O)CS2)NCc1cccs1	Polio RdRp inh 11
CC(=O)[O][Hg][c]1ccccc1	AID504770 -5.2
CCN(CC)CCC(=O)c1ccc(OC(C)C)cc1	MbtI inh 65.5
CC(C)C(C)NC(=O)CSc1nc2ccccc2n1C (configuration not stated)	none
Cc1nnc(NCc2ccco2)s1	none
O=C(CSc1nnc(Cc2ccccc2)o1)N(c1ccccc1)c1ccccc1	MbtI inh 75
Cc1ccc(C(=O)c2ccc(C)c(C)c2)cc1C	none
O=c1/c(=C/c2ccc(Br)cc2)sc2nncn12	MenB inh 33
CC1(C)CC(=O)C=C(NCCCc2[nH]nc(N)c2C#N)C1	none
N/C(=N\O)c1cccc(/C(N)=N/O)n1	MenB inh 47 (no result: MbtI inh)
Cn1cc(C(=O)CSc2nnc(-c3ccoc3)c(-c3ccoc3)n2)c2ccccc21	none
COCCn1c(C)cc(/C=N/n2c(Cc3cccc4ccccc34)n[nH]c2=S)c1C	MbtI inh 73
S=c1nc2c(n[nH]1)c1ccccc1n2Cc1ccccc1	Polio RdRp inh 73.0 (no result: MbtI inh)
Fc1cccc2c1CNC(=S)N2	MbtI inh 82
Nc1c(Cl)cc(Cl)cc1C(=O)OCC(=O)NC1CCCCC1	none (no result: MenB inh)
CC(C)C(=O)Nc1cccc(-c2nc3ccccc3c(=O)o2)c1	AID504770 -3.5
CC(C)(C)c1cc(C(=O)NCc2cccs2)cc(C(=O)NCc2cccs2)c1	none
O=S(=O)(NNc1nccc(-c2cccnc2)n1)c1cccc(C(F)(F)F)c1	MbtI inh 55.1
S=c1[nH]nc(Nc2ccccc2)n1-c1ccccc1	MbtI inh 58
C=CCn1c(NCc2cn(-c3ccccc3)nc2-c2cccs2)nc2ccccc21	none
CC1CC(=S)Nc2ccccc2S1 (configuration not stated)	none
Cc1cc(NC(=O)CSc2ccccc2)no1	MenB inh 32.1
CC(C)CNC(=S)Nc1ccccc1	none
CC1=C(c2ccc(Cl)cc2)S(=O)(=O)N=C1N1CCC(C(=O)NCc2ccccc2F)CC1	none (no result: MbtI inh, AID504770, MenB inh)
CC12CCC(=O)N1C(C(=O)OCc1nnc(-c3ccccc3)o1)CS2 (configuration not stated)	none
O=S(=O)(NCc1csc(-c2cccs2)n1)c1ccccc1	none (no result: MbtI inh, Polio RdRp inh, MenB inh)
CCS(=O)(=O)c1ccc2oc(Nc3ccc(C(C)C)cc3)nc2c1	Polio RdRp inh 70.0
CCNC(=S)N1CCN(CCN=Cc2c(O)[nH]c(=O)[nH]c2=O)CC1	none
CC(C)C(=O)Nc1c(C(N)=O)oc2ccccc12	none
CN(C)S(=O)(=O)c1ccc(/C(O)=C2\C(=O)C(=O)N(Cc3cccnc3)C2c2cccnc2)cc1 (configuration not stated)	MenB inh 34
Cc1ccc(S(=O)(=O)N(C)S(=O)(=O)c2cccc(C(F)(F)F)c2)cc1	none
C(=Nc1ccc2nc(-c3ccccc3)[nH]c2c1)c1ccccc1	none (no result: MbtI inh)
O=C1NC(=O)C(=C/C=C/c2ccccc2)C(=O)N1	MbtI inh 77.6
CCC(=O)Nc1ccc(C2=NN(C)C(=NCc3ccccc3)SC2)cc1	none
Cc1ccc(OC(=O)C23CC4CC(CC(C4)C2)C3)cn1	MenB inh 42
NC1=NC(=O)C(C(=O)NC2(C(F)(F)F)Oc3cc(Cl)c(Cl)cc3O2)S1 (configuration not stated)	MbtI inh 92.2
COC(=O)C1=C(C)NC2=C(C(=O)CC(c3ccccc3)C2)C1c1ccc(N(C)C)cc1 (configuration not stated)	none
Cc1ccc(-c2nnc(SCCC(=O)N3CCOCC3)o2)cc1	MenB inh 28
Cc1nc2ccccc2c(=O)[nH]1	none
O=c1sn(-c2ccc(F)c(Cl)c2)c(=O)n1C1Cc2ccccc2C1	MbtI inh 83, AID504770 -3.3
COc1ccc(-n2c(-c3ccco3)nc3ccccc3c2=O)cc1	none
CC(C)C(NC(=O)Cc1ccccc1)C(=O)N1CCN(S(=O)(=O)c2cccc(Cl)c2)CC1 (configuration not stated)	none
CN(C)C(=O)COC(=O)c1cncc(Br)c1	none
CCn1cc(C(=O)O)c(=O)c2cc(F)c(N3CCNC(C)C3)c(F)c21 (configuration not stated)	AID504770 -3.65
CCCN(CCC)C(=O)Cn1c(=O)n(CCCCC(=O)NCc2ccc3c(c2)OCO3)c(=O)c2ccccc21	none
CC(C)(C)Nc1nc2c(s1)CCCC2	MbtI inh 78
N#Cc1cc(-c2ccc(Cl)cc2)no1	AID504770 -2.5
CN(C)C1CCS(=O)(=O)C1 (configuration not stated)	none
COCCN=C1NN=C(c2ccc(C(C)(C)C)cc2)CS1	none
Cc1ccccc1N1CC(c2nnc(NC(=O)c3ccco3)s2)CC1=O (configuration not stated)	Polio RdRp inh 82.0 (no result: MbtI inh, AID504770, MenB inh)
COc1ccc(-n2c(O)c(C=NCc3ccccc3)c3ccccc3c2=O)cc1	none (no result: MenB inh)
C=CCN1C(=O)NC(=O)/C(=C\c2ccc(O)c(O)c2)C1=O	none
O=C1Cc2ccccc2C(=O)N1Cc1ccc2c(c1)OCO2	Polio RdRp inh 75 (no result: MenB inh)
O=S(CCSc1nc2ccccc2s1)Cc1ccccc1 (configuration not stated)	none
Cc1ccc(S(=O)(=O)Nc2c(C#N)c3nc4ccccc4nc3n2Cc2ccccc2)cc1	Polio RdRp inh 73
CCCSc1nc2ccc(S(=O)(=O)N3CCOCC3)cc2[nH]1	MbtI inh 93, Polio RdRp inh 64
CCN(CC)CCNCc1ccc(-c2ccccc2)o1	MenB inh 33
NS(=O)(=O)c1ccc(CCn2c(=S)[nH]c3ccccc3c2=O)cc1	none
COc1cccc(C2NS(=O)(=O)N=C3CCCCCN32)c1OC(F)F (configuration not stated)	none
CCc1cccc2c1=NC(=O)C=2c1c(C)[nH]n(-c2ccccc2)c1=O	MbtI inh 84.9
Clc1ccc2oc(Nc3ccc4oc5ccccc5c4c3)nc2c1	none
CC(C)(C)c1ccc(O)c(N)c1	MbtI inh 99
c1cc(CNc2ccc(N3CCCC3)cc2)ccn1	MbtI inh 100
O=C(Nc1ccc2c(c1)OCO2)c1cnn2c(C(F)(F)F)cc(-c3ccco3)nc12	none
C=C1C(C(=O)Nc2ccccc2N2CCOCC2)C1C(=O)Nc1ccccc1N1CCOCC1 (configuration not stated)	none
COCCNC(=O)CCC(=O)NNc1nc2ccccc2c2nc(C)nn12	Polio RdRp inh 30.0 (no result: MbtI inh, AID504770, MenB inh)
CCC(C)(C)C(=O)Nc1nnc(COC)s1	MenB inh 33.0
